In PubChem BioAssay (Tox21):
Inconclusive results are not listed. Entries that show only a call come without a potency. Unmarked numbers belong to inactive results. Calls of active or inactive are those of the source. Unless noted, calls follow the shape of the full dose curve.
Potency is read from the fitted curve at half-maximal effect.

Test: Nuclear factor erythroid 2-related factor 2/antioxidant responsive element (Nrf2/ARE) small molecule agonists: qHTS cell viability counter screen in human keratinocytes (AID 1919968; active = well fitted cell-killing curve with a large enough effect in the repeat runs; also: nearly all actives have a fitted effect of over 55% in size)
Conditions: KeratinoSens HaCaT ARE cells viability, CellTiter-Fluor, 24 h; series mostly up to 92.4 µM
Outline: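 Stably transfected HaCaT (KeratinoSens), 1,500/well. Test agents in DMSO were applied for 23 h, 37 C/5% CO2. CellTiter-Fluor was incubated 1 h before the fluorescence read.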
With `CCOC(=O)C1=NN(c2ccccc2)C(=O)C1` the Potency was “inactive”. For `C=C(C)CS(=O)(=O)O`, the Potency was “inactive”. In the case of `O=C(Cl)c1c(Cl)cccc1Cl`, the Potency is reported as “inactive”. In the case of `Cc1ccc2c(c1)CCCN2`, the Potency is reported as “inactive”. For `Cc1nc2ccc(CN(C)c3ccc(C(=O)N[C@@H](CCC(=O)O)C(=O)O)s3)cc2c(=O)[nH]1`, the Potency was “inactive”. For `CCCCCCCCCCCCCOC(=O)CCSCCC(=O)OCCCCCCCCCCCCC`, the activity change, negative = cytotoxicity was -1.71% [at 19 µM]. For `O=C=NCC1CCCC(CN=C=O)C1` (stereo not given), the Potency was “inactive”. In the case of `OC/C=C/c1ccccc1`, the Potency is reported as “inactive”. For `CC(C)=CC=O`, the Potency was “inactive”. For `CC(=O)c1ccc(C)cc1`, the Potency was “inactive”. With `CCCCCCCCCCCCOC(C)=O` the Potency was “inactive”. With `CC1=C(C(=O)O)N2C(=O)[C@@H](NC(=O)[C@H](N)C3=CCC=CC3)[C@H]2SC1` the Potency was “inactive”. With `Oc1cc2ccccc2c2ccccc12` the Potency was 13.7 µM (active). In the case of `CC(C)(C)c1ccc(N)cc1`, the Potency is reported as “inactive”. With `O=C1CCC(=O)N1Cl` the Potency was “inactive”. For `COc1ccc(CCO)cc1`, the Potency was “inactive”. With `CC(=O)OCC1=C(C(=O)O)N2C(=O)[C@@H](NC(=O)CSc3ccncc3)[C@H]2SC1` the Potency was “inactive”. For `COC(=O)C(C)=O`, the Potency was “inactive”. For `SC1CCCC1`, the Potency was “inactive”. With `CC(O)CC(C)O` (stereo not given) the Potency was “inactive”. For `CN1C(C)(C)CC(O)CC1(C)C`, the Potency was “inactive”. In the case of `CC(C)CCC(=O)CCC(C)C`, the Potency is reported as “inactive”. For `CCCCCCCCCCCCCCC`, the Potency was “inactive”. For `Nc1ccc2cc(S(=O)(=O)O)cc(O)c2c1N=Nc1ccccc1C(F)(F)F`, the Potency was “inactive”. With `CO/N=C1\CN(c2nc3c(cc2F)c(=O)c(C(=O)O)cn3C2CC2)CC1CN` (stereo not given) the Potency was “inactive”. In the case of `C=C(C)C(=O)OCCOP(=O)(O)OCCOC(=O)C(=C)C`, the Potency is reported as “inactive”. In the case of `C=C(C)C(=O)OCCOCCOC(=O)C(=C)C`, the Potency is reported as “inactive”. `CCCC(=O)O[C@]1(C(=O)COC(=O)CC)CC[C@H]2[C@@H]3CCC4=CC(=O)CC[C@]4(C)[C@H]3[C@@H](O)C[C@@]21C` gave an activity change, negative = cytotoxicity of -1.05% [at 19 µM]. With `O=Cc1ccccc1Cl` the Potency was “inactive”. With `CC(C)=CCCC(C)CC(=O)O` (stereo not given) the Potency was “inactive”. In the case of `CC(C)(COC(=O)c1ccccc1)COC(=O)c1ccccc1`, the Potency is reported as “inactive”. For `CN(C)CCOC(=O)C(c1ccccc1)C1(O)CCCC1` (stereo not given), the Potency was “inactive”. With `CCCC(=O)O[C@]1(C(=O)CO)CC[C@H]2[C@@H]3CCC4=CC(=O)CC[C@]4(C)[C@H]3[C@@H](O)C[C@@]21C` the Potency was “inactive”. In the case of `CCCCCCCCCCCCCCCC(=O)OCC`, the Potency is reported as “inactive”. With `CC(O)CN` (stereo not given) the Potency was “inactive”. In the case of `O=C(O)Cc1ccc(OCCNC[C@H](O)c2ccccc2)cc1`, the Potency is reported as “inactive”. With `O=C(O)c1c(Cl)ccc(Cl)c1Cl` the Potency was “inactive”. With `CC(=O)c1ccc([N+](=O)[O-])cc1` the Potency was “inactive”. With `CCCCCCOC(=O)CCCCCCCC(=O)OCCCCCC` the Potency was “inactive”. With `Cc1ccccc1N=C(N)N=C(N)N` the Potency was “inactive”.

Test: Nuclear factor erythroid 2-related factor 2/antioxidant responsive element (Nrf2/ARE) small molecule agonists: luciferase reporter gene qHTS assay in human keratinocytes (AID 1919969); also: nearly all actives have a fitted effect of over 35% in size
Conditions: KeratinoSens HaCaT ARE-luciferase, luminescence, 24 h; series mostly up to 92.4 µM
With `CCOC(=O)C1=NN(c2ccccc2)C(=O)C1` the Potency was “inactive”. For `C=C(C)CS(=O)(=O)O`, the Potency was “inactive”. In the case of `O=C(Cl)c1c(Cl)cccc1Cl`, the Potency is reported as “inactive”. In the case of `Cc1ccc2c(c1)CCCN2`, the Potency is reported as “inactive”. With `Cc1nc2ccc(CN(C)c3ccc(C(=O)N[C@@H](CCC(=O)O)C(=O)O)s3)cc2c(=O)[nH]1` the Potency was “inactive”. Compound `CCCCCCCCCCCCCOC(=O)CCSCCC(=O)OCCCCCCCCCCCCC` has an activity, positive = activation of 4.84% [at 19 µM]. In the case of `O=C=NCC1CCCC(CN=C=O)C1` (stereo not given), the Potency is reported as “inactive”. For `OC/C=C/c1ccccc1`, the Potency was “inactive”. With `CC(C)=CC=O` the Potency was “inactive”. For `CC(=O)c1ccc(C)cc1`, the Potency was “inactive”. With `CCCCCCCCCCCCOC(C)=O` the Potency was “inactive”. With `CC1=C(C(=O)O)N2C(=O)[C@@H](NC(=O)[C@H](N)C3=CCC=CC3)[C@H]2SC1` the Potency was “inactive”. With `Oc1cc2ccccc2c2ccccc12` the Potency was “inactive”. For `CC(C)(C)c1ccc(N)cc1`, the Potency was “inactive”. In the case of `O=C1CCC(=O)N1Cl`, the Potency is reported as “inactive”. With `COc1ccc(CCO)cc1` the Potency was “inactive”. In the case of `CC(=O)OCC1=C(C(=O)O)N2C(=O)[C@@H](NC(=O)CSc3ccncc3)[C@H]2SC1`, the Potency is reported as “inactive”. With `COC(=O)C(C)=O` the Potency was “inactive”. With `SC1CCCC1` the Potency was “inactive”. In the case of `CC(O)CC(C)O` (stereo not given), the Potency is reported as “inactive”. With `CN1C(C)(C)CC(O)CC1(C)C` the Potency was “inactive”. In the case of `CC(C)CCC(=O)CCC(C)C`, the Potency is reported as “inactive”. In the case of `CCCCCCCCCCCCCCC`, the Potency is reported as “inactive”. In the case of `Nc1ccc2cc(S(=O)(=O)O)cc(O)c2c1N=Nc1ccccc1C(F)(F)F`, the Potency is reported as “inactive”. With `CO/N=C1\CN(c2nc3c(cc2F)c(=O)c(C(=O)O)cn3C2CC2)CC1CN` (stereo not given) the Potency was “inactive”. For `C=C(C)C(=O)OCCOP(=O)(O)OCCOC(=O)C(=C)C`, the Potency was “inactive”. In the case of `C=C(C)C(=O)OCCOCCOC(=O)C(=C)C`, the Potency is reported as “inactive”. In the case of `CCCC(=O)O[C@]1(C(=O)COC(=O)CC)CC[C@H]2[C@@H]3CCC4=CC(=O)CC[C@]4(C)[C@H]3[C@@H](O)C[C@@]21C`, the activity, positive = activation is reported as -4.28% [at 19 µM]. With `O=Cc1ccccc1Cl` the Potency was “inactive”. In the case of `CC(C)=CCCC(C)CC(=O)O` (stereo not given), the Potency is reported as “inactive”. With `CC(C)(COC(=O)c1ccccc1)COC(=O)c1ccccc1` the Potency was “inactive”. For `CN(C)CCOC(=O)C(c1ccccc1)C1(O)CCCC1` (stereo not given), the Potency was “inactive”. For `CCCC(=O)O[C@]1(C(=O)CO)CC[C@H]2[C@@H]3CCC4=CC(=O)CC[C@]4(C)[C@H]3[C@@H](O)C[C@@]21C`, the Potency was “inactive”. For `CCCCCCCCCCCCCCCC(=O)OCC`, the Potency was “inactive”. For `CC(O)CN` (stereo not given), the Potency was “inactive”. For `O=C(O)Cc1ccc(OCCNC[C@H](O)c2ccccc2)cc1`, the Potency was 33.5 µM (active). In the case of `O=C(O)c1c(Cl)ccc(Cl)c1Cl`, the Potency is reported as “inactive”. With `CC(=O)c1ccc([N+](=O)[O-])cc1` the Potency was “inactive”. For `CCCCCCOC(=O)CCCCCCCC(=O)OCCCCCC`, the Potency was “inactive”. For `Cc1ccccc1N=C(N)N=C(N)N`, the Potency was “inactive”.
